Test results published in PubChem BioAssay (EPA / NIEHS).
Inconclusive results are not listed. Activity calls are given as the source filed them. How the source made its calls, unless noted: active means hit-call score of the fitted dose curve at least 0.9, where 1 is the maximum; inactive means score below 0.9.

What was measured:
[1] = target: Transcription factor E2F1 (Homo sapiens) (UniProt Q01094); assay: ATG_E2F_CIS: Attagene CIS-FACTORIAL HepG2 Assay for human E2F Transcription Factor 1 (AID 2282935); details: HepG2 Attagene cis-reporter, E2F reporter RNA transcripts; actives raise or lower the signal
Chain of Transcription factor E2F1 (Homo sapiens) (Q01094 whole entry, looked up): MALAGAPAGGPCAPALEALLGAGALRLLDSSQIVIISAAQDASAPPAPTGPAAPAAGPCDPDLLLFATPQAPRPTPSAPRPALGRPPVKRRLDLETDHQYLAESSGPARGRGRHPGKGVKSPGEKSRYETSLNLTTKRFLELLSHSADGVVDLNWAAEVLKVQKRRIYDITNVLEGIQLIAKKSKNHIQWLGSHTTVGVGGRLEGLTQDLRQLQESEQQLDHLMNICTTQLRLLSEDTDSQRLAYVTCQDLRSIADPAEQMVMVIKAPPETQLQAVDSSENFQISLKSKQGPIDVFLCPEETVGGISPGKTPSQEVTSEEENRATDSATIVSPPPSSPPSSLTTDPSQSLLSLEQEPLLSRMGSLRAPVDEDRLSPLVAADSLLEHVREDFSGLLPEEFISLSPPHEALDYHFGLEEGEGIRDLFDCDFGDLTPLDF
How it was run: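 In this cis-factorial format, endogenous factor activity drives transfected reporters in HepG2; transcripts collected at 24 h are quantified by fluorescence after RT-PCR and capillary separation.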

[2] = ATG_M_61_CIS: Attagene CIS-FACTORIAL HepG2 Assay for M61 Transcription Factor (Internal Marker) (AID 2282937); details: HepG2 Attagene CIS-FACTORIAL M61 internal marker reporter; actives raise or lower the signal
How it was run: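 Readout is reporter mRNA by RT-PCR, fluorescent primer extension and capillary electrophoresis, with gain or loss fitted relative to DMSO. Transfected HepG2 cells carrying endogenous-TF-driven cis reporters were exposed to chemicals for 24 hours.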

[3] = ATG_GRE_CIS: Attagene CIS-FACTORIAL HepG2 Assay for human Glucocorticoid Response Elements (GRE) (AID 2282947); details: HepG2 GRE cis-reporter, Attagene multiplex mRNA; actives raise or lower the signal
How it was run: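 HepG2, transient cis-reporter transfection, 24 h. Reporter mRNA: RT-PCR then CE, fluorescence. Fit both directions vs DMSO.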

[4] = ATG_ISRE_CIS: Attagene CIS-FACTORIAL HepG2 Assay for human Interferon Regulatory Factor 1 (IRF1) binding to an Interferon-Stimulated Response Element (ISRE) (AID 2282948); details: HepG2 ISRE cis-reporter (Attagene), mRNA transcription readout; actives raise or lower the signal
How it was run: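 Endogenous transcription factor activity read as reporter transcript abundance via RT-PCR and capillary electrophoresis. HepG2 cells transiently transfected, 24 h chemical exposure. Gain or loss fitted against DMSO baseline.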

[5] = target: Hepatocyte nuclear factor 6 (Homo sapiens) (UniProt Q9UBC0); assay: ATG_HNF6_CIS: Attagene CIS-FACTORIAL HepG2 Assay for human Hepatocyte Nuclear Factor 6 (HNF6) (AID 2282952); details: HepG2 Attagene cis-factorial HNF6 reporter transcription; actives raise or lower the signal
Chain of Hepatocyte nuclear factor 6 (Homo sapiens) (Q9UBC0 whole entry, looked up): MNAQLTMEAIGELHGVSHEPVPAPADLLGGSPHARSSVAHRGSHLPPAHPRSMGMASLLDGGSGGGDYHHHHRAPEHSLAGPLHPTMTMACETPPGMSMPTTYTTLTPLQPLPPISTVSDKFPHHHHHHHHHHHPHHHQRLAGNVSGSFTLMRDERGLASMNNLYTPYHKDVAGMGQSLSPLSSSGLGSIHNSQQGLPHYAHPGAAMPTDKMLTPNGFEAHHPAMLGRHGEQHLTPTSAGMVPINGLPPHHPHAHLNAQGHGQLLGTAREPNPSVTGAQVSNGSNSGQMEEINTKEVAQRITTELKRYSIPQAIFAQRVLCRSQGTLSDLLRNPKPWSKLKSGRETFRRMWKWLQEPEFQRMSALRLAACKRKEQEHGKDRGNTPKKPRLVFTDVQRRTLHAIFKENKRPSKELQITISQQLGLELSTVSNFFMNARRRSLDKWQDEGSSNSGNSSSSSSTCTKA
How it was run: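 Endogenous factor activity read in transiently transfected HepG2 via promoter-regulated reporter transcripts. RNA harvested 24 h post-dosing, reverse-transcribed, PCR-amplified, FAM-labelled, HpaI-digested and resolved by capillary electrophoresis; fitted in both directions against DMSO.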

[6] = target: Heat shock factor protein 1 (Homo sapiens) (UniProt Q00613); assay: ATG_HSE_CIS: Attagene CIS-FACTORIAL HepG2 Assay for human Heat Shock Transcription Factor 1 (HSE) (AID 2282953); details: HepG2 HSE cis-reporter, Attagene RNA transcription; actives raise or lower the signal
Chain of Heat shock factor protein 1 (Homo sapiens) (Q00613 whole entry, looked up): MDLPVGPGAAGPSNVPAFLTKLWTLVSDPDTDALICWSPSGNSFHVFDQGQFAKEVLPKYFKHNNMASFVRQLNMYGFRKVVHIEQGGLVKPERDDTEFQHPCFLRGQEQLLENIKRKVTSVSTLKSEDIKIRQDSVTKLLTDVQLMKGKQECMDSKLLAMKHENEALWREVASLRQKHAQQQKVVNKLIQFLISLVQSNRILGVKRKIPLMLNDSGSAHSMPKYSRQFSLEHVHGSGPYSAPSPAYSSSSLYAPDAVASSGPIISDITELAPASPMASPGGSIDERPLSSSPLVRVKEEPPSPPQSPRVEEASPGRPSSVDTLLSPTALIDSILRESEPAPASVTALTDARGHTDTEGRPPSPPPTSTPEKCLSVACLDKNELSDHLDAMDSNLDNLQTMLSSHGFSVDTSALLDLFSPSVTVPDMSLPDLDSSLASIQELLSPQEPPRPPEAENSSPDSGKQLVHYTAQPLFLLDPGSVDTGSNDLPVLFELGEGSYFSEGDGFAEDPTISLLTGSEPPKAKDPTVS
How it was run: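 Reporter mRNA induction in HepG2 is measured 24 h after dosing, using transiently transfected multiplexed cis-regulated reporter units. Signal comes from capillary electrophoresis of labelled RT-PCR products, with DMSO as negative control.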

[7] = ATG_MRE_CIS: Attagene CIS-FACTORIAL HepG2 Assay for human Metal Responsive Element (MRE) (AID 2282954); details: HepG2 MRE cis-reporter transcription, Attagene multiplex; actives raise or lower the signal
How it was run: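 Readout: capillary electrophoresis of 6-FAM-labelled, HpaI-digested RT-PCR reporter products. System: HepG2 cells carrying transient multiplexed cis reporters, dosed 24 h. Analysis: bidirectional fit, DMSO baseline.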

[8] = ATG_PBREM_CIS: Attagene CIS-FACTORIAL HepG2 Assay for human Phenobarbital-responsive Enhancer Module (PBREM) (AID 2282955); details: HepG2 PBREM cis-reporter, Attagene multiplexed transcription; actives raise or lower the signal
How it was run: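 Endogenous transcription factor activity was read from reporter transcripts in transiently transfected human HepG2 liver cells after 24 h dosing. RT-PCR products were fluorescently labelled, HpaI-cut and sized by capillary electrophoresis; activity fitted bidirectionally against DMSO baseline.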

[9] = ATG_PPRE_CIS: Attagene CIS-FACTORIAL HepG2 Assay for human Peroxisome Proliferator-activated Response Element (PPRE) (AID 2282958); details: HepG2 PPRE cis-element reporter, Attagene transcription factor profiling; actives raise or lower the signal
How it was run: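 Endogenous PPRE-driven transcription is measured in HepG2 cells carrying transfected multi-reporter constructs. Reporter transcripts are quantified by RT-PCR, HpaI digestion and capillary electrophoresis 24 h after dosing. DMSO baseline, bidirectional fit.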

[10] = ATG_M_06_TRANS: Attagene TRANS-FACTORIAL HepG2 Assay for M06 Transcription Factor (Internal Marker) (AID 2282983; active means hit-call score of the fitted dose curve at least 0.9, where 1 is the maximum;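 further: reporter transcript level by RT-PCR then capillary electrophoresis fluorescence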); details: HepG2 Attagene TRANS M06 internal marker reporter
How it was run: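 Background-control reporter readout: after 24 h chemical exposure of transiently transfected HepG2 (GAL4-UAS reporter units), mRNA quantified by RT-PCR with fluorescent labeling and capillary electrophoresis. Gain-of-signal fitting against DMSO baseline.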

[11] = target: Nuclear receptor subfamily 4 group A member 2 (Homo sapiens) (UniProt P43354); assay: ATG_NURR1_TRANS: Attagene TRANS-FACTORIAL HepG2 Assay for human Nuclear Receptor Related Protein 1 (NURR1) (AID 2282985; active means hit-call score of the fitted dose curve at least 0.9, where 1 is the maximum); details: HepG2 Attagene TRANS reporter, mRNA readout
Chain of Nuclear receptor subfamily 4 group A member 2 (Homo sapiens) (P43354 whole entry, looked up, the tested form may be a part): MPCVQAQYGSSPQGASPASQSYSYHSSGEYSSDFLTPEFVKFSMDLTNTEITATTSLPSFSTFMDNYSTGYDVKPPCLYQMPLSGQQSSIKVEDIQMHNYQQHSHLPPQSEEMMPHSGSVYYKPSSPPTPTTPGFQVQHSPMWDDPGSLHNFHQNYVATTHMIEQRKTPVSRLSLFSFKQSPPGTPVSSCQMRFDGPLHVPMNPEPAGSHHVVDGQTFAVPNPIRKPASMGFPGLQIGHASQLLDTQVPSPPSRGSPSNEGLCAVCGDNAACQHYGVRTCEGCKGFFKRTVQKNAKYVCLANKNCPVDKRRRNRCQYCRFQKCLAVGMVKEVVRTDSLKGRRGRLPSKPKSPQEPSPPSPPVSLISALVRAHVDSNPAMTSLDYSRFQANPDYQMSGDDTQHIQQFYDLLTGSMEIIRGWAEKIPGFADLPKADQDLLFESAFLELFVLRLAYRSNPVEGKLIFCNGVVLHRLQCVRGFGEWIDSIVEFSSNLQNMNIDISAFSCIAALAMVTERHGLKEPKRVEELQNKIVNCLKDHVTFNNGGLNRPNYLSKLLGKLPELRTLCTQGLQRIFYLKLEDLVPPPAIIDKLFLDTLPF
How it was run: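 Chimeric NR-Gal4 proteins were expressed in human HepG2 cells bearing GAL4-UAS reporter units, and induced reporter mRNA was quantified 24 h post-dosing by RT-PCR and capillary electrophoresis.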

[12] = target: Nuclear respiratory factor 1 (Homo sapiens) (UniProt Q16656); assay: ATG_NRF1_CIS: Attagene CIS-FACTORIAL HepG2 Assay for human Nuclear Respiratory Factor 1 (NRF1) Orphan Gene (AID 2282987); details: HepG2 NRF1 cis-element reporter, Attagene multiplex; actives raise or lower the signal
Chain of Nuclear respiratory factor 1 (Homo sapiens) (Q16656 whole entry, looked up): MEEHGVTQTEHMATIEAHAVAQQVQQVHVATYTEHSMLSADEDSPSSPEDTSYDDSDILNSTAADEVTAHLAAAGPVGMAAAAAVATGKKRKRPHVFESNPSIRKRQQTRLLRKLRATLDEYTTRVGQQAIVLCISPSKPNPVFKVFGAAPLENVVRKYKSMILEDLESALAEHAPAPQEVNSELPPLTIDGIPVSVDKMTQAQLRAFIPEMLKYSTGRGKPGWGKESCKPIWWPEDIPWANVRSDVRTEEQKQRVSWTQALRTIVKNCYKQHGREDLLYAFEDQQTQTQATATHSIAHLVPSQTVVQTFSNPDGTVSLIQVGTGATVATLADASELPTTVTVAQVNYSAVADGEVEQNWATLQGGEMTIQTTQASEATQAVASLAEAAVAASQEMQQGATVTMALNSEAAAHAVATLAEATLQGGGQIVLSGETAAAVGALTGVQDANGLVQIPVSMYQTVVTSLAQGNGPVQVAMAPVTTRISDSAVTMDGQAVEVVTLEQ
How it was run: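 Endogenous NRF1-driven reporter transcription in transfected HepG2 cells after 24 h treatment. Readout: RT-PCR products, 6-FAM labelled and resolved by capillary electrophoresis; changes fitted both directions relative to DMSO.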

[13] = target: Retinoic acid receptor RXR-alpha (Homo sapiens) (UniProt P19793); assay: ATG_RXRa_TRANS: Attagene TRANS-FACTORIAL HepG2 Assay for human Retinoid X Receptor alpha (RXRa) (AID 2283012; active means hit-call score of the fitted dose curve at least 0.9, where 1 is the maximum)
Chain of Retinoic acid receptor RXR-alpha (Homo sapiens) (P19793 whole entry, looked up, the tested form may be a part): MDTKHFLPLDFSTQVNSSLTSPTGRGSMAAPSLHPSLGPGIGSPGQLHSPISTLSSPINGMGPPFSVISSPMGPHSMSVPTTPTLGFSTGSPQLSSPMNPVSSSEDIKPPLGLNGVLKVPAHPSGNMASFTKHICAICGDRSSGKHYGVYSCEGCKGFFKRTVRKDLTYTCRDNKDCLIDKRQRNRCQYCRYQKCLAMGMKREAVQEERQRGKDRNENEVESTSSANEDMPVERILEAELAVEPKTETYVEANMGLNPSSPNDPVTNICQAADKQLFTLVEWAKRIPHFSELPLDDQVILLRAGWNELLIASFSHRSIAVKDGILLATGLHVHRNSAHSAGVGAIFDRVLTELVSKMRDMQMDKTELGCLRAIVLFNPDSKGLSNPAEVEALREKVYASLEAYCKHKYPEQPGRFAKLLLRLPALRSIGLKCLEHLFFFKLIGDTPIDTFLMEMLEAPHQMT
How it was run: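 Chimeric NR-GAL4 trans-activation in HepG2, 24 h treatment; reporter transcripts quantified by fluorescence on capillary electrophoresis, analysed for upward change from DMSO.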

[14] = target: Cellular tumor antigen p53 (Homo sapiens) (UniProt P04637); assay: TOX21_p53_BLA_p2_ratio: Tox21 HCT-116 p53 Agonism Beta-lactamase Assay, Ratio, Phase 2 (AID 2283592; active means hit-call score of the fitted dose curve at least 0.9, where 1 is the maximum)
Chain of Cellular tumor antigen p53 (Homo sapiens) (P04637 whole entry, looked up): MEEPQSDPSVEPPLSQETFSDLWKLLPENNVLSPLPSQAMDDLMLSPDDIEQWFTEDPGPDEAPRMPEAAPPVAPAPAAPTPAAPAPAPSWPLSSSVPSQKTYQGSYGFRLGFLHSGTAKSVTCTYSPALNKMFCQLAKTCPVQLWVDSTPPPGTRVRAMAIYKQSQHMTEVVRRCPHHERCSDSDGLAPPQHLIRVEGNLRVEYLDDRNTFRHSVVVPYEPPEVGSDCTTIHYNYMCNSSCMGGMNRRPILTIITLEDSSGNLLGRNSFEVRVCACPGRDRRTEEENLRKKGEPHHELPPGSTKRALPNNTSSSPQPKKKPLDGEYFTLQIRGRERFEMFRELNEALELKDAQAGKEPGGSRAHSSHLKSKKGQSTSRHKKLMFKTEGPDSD
How it was run: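 Read-out is the blue/green (460/530 nm, 405 nm excitation) ratio after 2 h CCF4-AM loading, fitted as gain versus DMSO. Compounds, pinned at 217-fold dilution from DMSO stocks, stayed 16 h on HCT-116 beta-lactamase reporter cells seeded 5 h earlier.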

[15] = target: Cellular tumor antigen p53 (Homo sapiens) (UniProt P04637); assay: TOX21_p53_BLA_p3_ratio: Tox21 HCT-116 p53 Agonism Beta-lactamase Assay, Ratio, Phase 3 (AID 2283596; active means hit-call score of the fitted dose curve at least 0.9, where 1 is the maximum)
How it was run: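 Cells were seeded at 4000/well, rested 5 h at 37C, then dosed with DMSO compound solutions (217-fold dilution) for 16 h. CCF4-AM substrate was loaded for 2 h at room temperature, and the 460/530 nm emission ratio was fitted for gain of signal versus DMSO.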

[16] = target: Cellular tumor antigen p53 (Homo sapiens) (UniProt P04637); assay: TOX21_p53_BLA_p5_ratio: Tox21 HCT-116 p53 Agonism Beta-lactamase Assay, Ratio, Phase 5 (AID 2283599; active means hit-call score of the fitted dose curve at least 0.9, where 1 is the maximum)
How it was run: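 HCT-116 cells carrying a p53-inducible beta-lactamase reporter were seeded at 4000 cells/well and dosed after 5 h with compound in DMSO (217-fold dilution). After 16 h at 37C, CCF4-AM substrate was added for 2 h, and the 460/530 nm emission ratio was scored as gain-of-signal versus DMSO.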

[17] = target: Cellular tumor antigen p53 (Homo sapiens) (UniProt P04637); assay: TOX21_p53_BLA_p4_ratio: Tox21 HCT-116 p53 Agonism Beta-lactamase Assay, Ratio, Phase 4 (AID 2283601; active means hit-call score of the fitted dose curve at least 0.9, where 1 is the maximum)
How it was run: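 HCT116 cells carrying an inducible beta-lactamase reporter were plated at 4000 cells/well, rested 5 h, then exposed to compounds in DMSO (217-fold dilution) for 16 h at 37C. CCF4-AM substrate was loaded 2 h at room temperature; 460/530 nm emission ratio scored gain-of-signal versus DMSO.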

[18] = target: Hypoxia-inducible factor 1-alpha (Homo sapiens) (UniProt Q16665); assay: ATG_HIF1a_CIS: Attagene CIS-FACTORIAL HepG2 Assay for human Hypoxia Inducible Factor 1 (HIF1A) (AID 2282951); details: HepG2 Attagene cis-factorial HIF1a reporter transcription; actives raise or lower the signal
Chain of Hypoxia-inducible factor 1-alpha (Homo sapiens) (Q16665 whole entry, looked up): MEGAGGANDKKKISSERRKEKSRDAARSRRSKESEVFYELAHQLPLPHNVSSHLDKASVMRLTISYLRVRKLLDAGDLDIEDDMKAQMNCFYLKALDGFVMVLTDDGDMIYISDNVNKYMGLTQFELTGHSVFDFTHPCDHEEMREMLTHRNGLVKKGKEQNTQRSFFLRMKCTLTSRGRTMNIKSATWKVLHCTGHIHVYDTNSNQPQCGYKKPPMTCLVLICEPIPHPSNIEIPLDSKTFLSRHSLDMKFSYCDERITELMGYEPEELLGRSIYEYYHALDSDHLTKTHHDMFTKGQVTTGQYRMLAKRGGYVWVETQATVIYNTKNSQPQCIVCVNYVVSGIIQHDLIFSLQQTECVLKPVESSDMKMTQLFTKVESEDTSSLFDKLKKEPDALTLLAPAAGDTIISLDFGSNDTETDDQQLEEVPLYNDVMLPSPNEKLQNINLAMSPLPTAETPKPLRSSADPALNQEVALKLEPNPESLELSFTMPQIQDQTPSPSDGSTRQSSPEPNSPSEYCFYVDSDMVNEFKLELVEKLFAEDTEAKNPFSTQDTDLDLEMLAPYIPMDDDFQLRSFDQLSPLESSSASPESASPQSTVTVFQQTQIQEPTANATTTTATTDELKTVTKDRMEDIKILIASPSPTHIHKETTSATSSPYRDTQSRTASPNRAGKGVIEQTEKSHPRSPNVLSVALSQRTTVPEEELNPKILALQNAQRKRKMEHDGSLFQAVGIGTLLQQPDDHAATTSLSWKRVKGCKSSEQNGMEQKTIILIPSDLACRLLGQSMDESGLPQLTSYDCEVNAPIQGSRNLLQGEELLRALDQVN
How it was run: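 Activity is fitted in both directions relative to DMSO. Reporter transcripts are read by RT-PCR, fluorescent primer extension and capillary electrophoresis after 24 h chemical treatment. The cells are HepG2 carrying transiently transfected cis-element-driven reporter units responding to endogenous factors.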

[19] = ATG_TCF_b_cat_CIS: Attagene CIS-FACTORIAL HepG2 Assay for human T-Cell-Factor with beta-catenin (TCF/b-cat) (AID 2282965); details: HepG2 TCF/beta-catenin cis-reporter transcription, actives raise or lower the signal
How it was run: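 HepG2 cells transiently transfected with multiple cis-promoter-regulated reporter transcription units, so endogenous transcription factor activity is measured. Reporter mRNA read 24 hours after dosing by RT-PCR, fluorescent labelling and capillary electrophoresis; bidirectional fitting against DMSO.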

[20] = target: Transcriptional activator Myb (Homo sapiens) (UniProt P10242); assay: ATG_Myb_CIS: Attagene CIS-FACTORIAL HepG2 Assay for human Myeloblastosis (Myb) Proto-Oncogene Transcription Factor (AID 2282986); details: HepG2 Attagene CIS-FACTORIAL Myb reporter transcription; actives raise or lower the signal
Chain of Transcriptional activator Myb (Homo sapiens) (P10242 whole entry, looked up): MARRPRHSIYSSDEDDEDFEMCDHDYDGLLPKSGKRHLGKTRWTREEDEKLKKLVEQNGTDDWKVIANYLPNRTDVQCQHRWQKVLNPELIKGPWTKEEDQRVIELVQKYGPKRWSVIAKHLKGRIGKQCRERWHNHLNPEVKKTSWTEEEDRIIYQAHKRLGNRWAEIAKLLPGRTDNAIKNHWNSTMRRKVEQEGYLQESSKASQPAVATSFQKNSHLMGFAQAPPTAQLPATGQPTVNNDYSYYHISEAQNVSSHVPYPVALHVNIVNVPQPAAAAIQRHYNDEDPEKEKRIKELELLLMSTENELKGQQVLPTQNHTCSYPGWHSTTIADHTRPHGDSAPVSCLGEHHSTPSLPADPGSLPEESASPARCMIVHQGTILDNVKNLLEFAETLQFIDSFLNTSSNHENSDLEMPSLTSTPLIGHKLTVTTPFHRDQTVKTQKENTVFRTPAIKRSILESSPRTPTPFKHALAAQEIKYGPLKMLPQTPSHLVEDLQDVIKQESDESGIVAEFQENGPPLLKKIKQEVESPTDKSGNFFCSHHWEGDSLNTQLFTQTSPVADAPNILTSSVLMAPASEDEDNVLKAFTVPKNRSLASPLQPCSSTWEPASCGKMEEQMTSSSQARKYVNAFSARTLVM
How it was run: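 Reporter mRNA is quantified by RT-PCR and capillary electrophoresis 24 h after dosing HepG2 cells transfected with cis-regulated reporter units, which track endogenous transcription factor activity. Gain and loss of signal are fitted versus DMSO baseline.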

SMILES: CCC(C)c1cc([N+](=O)[O-])cc([N+](=O)[O-])c1OC(=O)C=C(C)C (stereo not given)
- AC50 [1]: 151 µM (active)
- outcome [2]: inactive
- outcome [3]: inactive
- AC50 [4]: 141 µM (active)
- outcome [5]: inactive
- AC50 [6]: 25.8 µM (active)
- AC50 [7]: 27.5 µM (active)
- outcome [8]: inactive
- outcome [9]: inactive
- outcome [10]: inactive
- outcome [11]: inactive
- outcome [12]: inactive
- outcome [13]: inactive
- AC50 [14]: 13.8 µM (active)
- AC50 [15]: 13.9 µM (active)
- AC50 [16]: 10.3 µM (active)
- AC50 [17]: 14.3 µM (active)

SMILES: CCC(C)(C)O
- outcome [1]: inactive
- outcome [2]: inactive
- outcome [3]: inactive
- outcome [4]: inactive
- outcome [5]: inactive
- outcome [7]: inactive
- outcome [8]: inactive
- outcome [9]: inactive
- outcome [10]: inactive
- outcome [11]: inactive
- outcome [12]: inactive

SMILES: COC(C)(C)CCC[C@H](C)C/C=C/C(C)=C/C(=O)OC(C)C
- outcome [2]: inactive
- outcome [4]: inactive
- outcome [18]: inactive
- AC50 [7]: 36.6 µM (active)
- outcome [8]: inactive
- outcome [19]: inactive
- outcome [10]: inactive
- AC50 [11]: 121 µM (active)
- AC50 [20]: 165 µM (active)
- outcome [12]: inactive
- outcome [13]: inactive
- outcome [14]: inactive
- outcome [15]: inactive
- outcome [16]: inactive
- outcome [17]: inactive

SMILES: CNC(=O)Oc1cc(C)c(SC)c(C)c1
- outcome [1]: inactive
- outcome [3]: inactive
- AC50 [4]: 100 µM (active)
- outcome [6]: inactive
- AC50 [7]: 74.2 µM (active)
- outcome [8]: inactive
- AC50 [9]: 36.4 µM (active)
- outcome [10]: inactive
- outcome [11]: inactive
- outcome [20]: inactive
- outcome [12]: inactive
- outcome [13]: inactive

SMILES: Nc1ccccc1C(=O)Oc1ccc2ccccc2c1
- outcome [2]: inactive
- outcome [3]: inactive
- outcome [5]: inactive
- AC50 [7]: 67.2 µM (active)
- outcome [8]: inactive
- AC50 [19]: 164 µM (active)
- outcome [10]: inactive
- outcome [11]: inactive
- AC50 [20]: 162 µM (active)
- AC50 [12]: 139 µM (active)
- AC50 [13]: 152 µM (active)
- outcome [14]: inactive
- outcome [15]: inactive
- AC50 [16]: 83.5 µM (active)
- outcome [17]: inactive

SMILES: CCc1cc(C)cc(CC)c1-c1c(OC(=O)C(C)(C)C)n2n(c1=O)CCOCC2
- AC50 [1]: 25.8 µM (active)
- outcome [2]: inactive
- outcome [3]: inactive
- outcome [4]: inactive
- outcome [7]: inactive
- outcome [9]: inactive
- outcome [19]: inactive
- outcome [11]: inactive
- outcome [20]: inactive
- outcome [13]: inactive
